SMN2 splice up = SMN2 splice variant enhancement. HEK293 SMN2-luciferase splicing reporter, luminescence, 30-36 h. Potency, µM (top dose mostly 46.1 µM), hits mostly activators. 210,000 compounds, 2.8% hits. AID 1458; note: nearly all actives have a fitted effect of over 55% in size
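HEK293 cells carry an SMN2 […]–luciferase reporter in which exon 7 inclusion puts luciferase in frame. Cells were plated 10-12 h before compound addition, then incubated 30-36 h at 37C. ONE-Glo luminescence was read; sodium butyrate at 4.5 mM final served as control.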
Rab9 prom act = activators of Rab9 promoter; AID 485297; Huh7 Rab9 promoter-luciferase reporter, luminescence, 24 h; 320,000 compounds, 2.8% hits; Potency, µM (series often up to 9.22 µM), hits mostly activators; note: nearly all actives have a fitted effect of over 60% in size
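Promoter activation is measured as luciferase luminescence in Huh7 cells stably transfected with a Rab9 promoter–luciferase construct, following 24 h compound exposure at 37 °C and 10 min reagent incubation at ambient temperature.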
ELG1 genotox = induces genotoxicity in HEK293T cells with luciferase-tagged ELG1 | Potency, µM (series often up to 46 µM), most hits filed as activators | 330,000 compounds, 1.3% hits | HEK293T ELG1-luciferase reporter, luminescence, 16 h; note: nearly all actives have a fitted effect of over 60% in size
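HEK293T cells expressing luciferase-tagged ELG1 were exposed to compound or DMSO vehicle for 16 hr at 37 °C and 5% CO2. Luciferase activity was then measured with ONE-Glo after 30 min at room temperature.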
ELG1 DNA repair = blocks ELG1-dependent DNA repair in HEK293T cells; HEK293T ELG1-luciferase reporter, luminescence, 16 h; DNA damage induced by 5-fluorouridine; Potency, µM (doses to about 46.1 µM), usual class: inhibitors; 330,000 compounds, 2.3% hits; AID 504467; note: nearly all actives have a fitted effect of over 55% in size
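Reporter activity after DNA damage by 5-fluorouridine is monitored. Compound-treated cells incubate 16 hr at 37 °C, then ONE-Glo is added for 30 min before luminescence reading.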
FLuc counter = counter-screen for miR-21 project: firefly luciferase inhibitors or activators; Potency, µM (doses to about 57.5 µM), most hits filed as inhibitors; 360,000 compounds, 6.9% hits; purified FLuc, Km substrates, luminescence inhibition; P08659; note: nearly all actives have a fitted effect of over 55% in size
Target sequence (P08659 whole entry, looked up): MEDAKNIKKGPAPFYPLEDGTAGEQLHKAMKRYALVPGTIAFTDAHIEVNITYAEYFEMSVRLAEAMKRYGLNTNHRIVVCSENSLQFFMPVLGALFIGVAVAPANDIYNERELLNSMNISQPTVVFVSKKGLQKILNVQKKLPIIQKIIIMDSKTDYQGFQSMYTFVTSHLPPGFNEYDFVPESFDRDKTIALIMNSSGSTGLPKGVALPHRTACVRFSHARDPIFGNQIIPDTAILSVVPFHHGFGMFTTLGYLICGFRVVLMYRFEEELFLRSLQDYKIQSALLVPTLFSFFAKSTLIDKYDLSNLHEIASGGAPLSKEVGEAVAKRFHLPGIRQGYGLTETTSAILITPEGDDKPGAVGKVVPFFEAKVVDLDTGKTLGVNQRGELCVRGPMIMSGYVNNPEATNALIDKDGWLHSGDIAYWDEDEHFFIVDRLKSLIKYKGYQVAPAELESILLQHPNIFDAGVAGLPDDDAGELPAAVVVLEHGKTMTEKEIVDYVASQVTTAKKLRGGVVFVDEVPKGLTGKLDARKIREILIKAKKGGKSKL
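Biochemical qHTS of compounds, final roughly 60 µM downward over six points, against 10 nM purified firefly luciferase using Km concentrations of substrates (10 uM D-luciferin, 10 uM ATP) in Tris acetate pH 7.5 buffer; luminescence output.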
NPC1 prom act = NPC1 promoter activation; Huh7 NPC1 promoter luciferase reporter, 24 h; Potency, µM (series often up to 9.22 µM), hits mostly activators; 320,000 compounds, 2.4% hits; AID 485313; note: nearly all actives have a fitted effect of over 60% in size
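Stably transfected Huh7 (NPC1 promoter→luciferase), 1500 cells/well in Opti-MEM + 10% FBS, 2 h settle, then compound 24 h at 37 °C. Luminescence after 10 min with Amplite reagent.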
Hits are given with their value; – = inactive; ? = inconclusive; · = no result shown; [ ] = another dose, or the depositor's remark. This is a sample that favours compounds with a hit; in the whole collection about 9.4% have one here. Calls come from the whole dose curve; as a rule, active = well fitted curve in the direction sought with a large enough effect; inconclusive = small, poorly fitted or top-dose-only effect, or another doubt; inactive = no such curve, though single readings can be large; an effect the other way counts as inactive or inconclusive.

SMILES	SMN2 splice up	Rab9 prom act	ELG1 genotox	ELG1 DNA repair	FLuc counter	NPC1 prom act
Cc1ccc(C)c(Cn2nnc3c(=O)[nH]c(C4CCN(S(=O)(=O)c5ccc(S(=O)(=O)N(C)C)cc5)CC4)nc32)c1	·	–	–	–	–	–
O=Cc1cccc(OC(=O)c2ccc(Cl)cc2Cl)c1	?	?	11.6µM	?	16.9µM	?
CCOC(=O)/C(=N\Nc1ccc(OC)cc1)c1csc(Nc2ccccc2)n1	–	–	–	16µM	9.5µM	–
CC(C)(N)C(=O)N[C@@H]1C(=O)N2[C@@H]1SC(C)(C)[C@H]2C(=O)O	–[9.22 µM]	·	·	·	·	·
O=C(CCNC(=O)c1ccccc1Cl)Nc1nc2ccc(F)cc2s1	·	–	–	?	?	–
CC1CCc2c(C(=O)Nc3nccs3)csc2C1 (stereo not given)	?	?	?	?	4.8µM	?
NC(=O)COc1cccc2cccnc12	–	–	–	–	–	–
Cc1ccccc1NS(=O)(=O)c1ccc2[nH]cc(C(=O)N3CCCC3)c(=O)c2c1	·	·	·	·	–	·
O=C(O)c1ccccc1C(=O)Nc1cc2c(cc1Br)-c1ccccc1C2=O	–[9.22 µM]	·	·	·	·	·
COc1ccc(NC(=O)c2ccc(CNS(=O)(=O)c3ccc4c(c3)C(C)(C)C(=O)N4C)cc2)cc1	·	·	·	·	–	·
CCCC(=O)Nc1nc(-c2ccccc2)ns1	?	?	–	?	17µM	?
Cc1cccc(OCc2n(CC(=O)OC3CC(C)CCC3C(C)C)c3ccccc3[n+]2C)c1 (stereo not given)	·	–	–	?	–	–
CNC(=O)c1cc2ccccc2o1	–	–	–	?	–	–
COCCN(Cc1cc2cc(C)ccc2nc1Cl)C(=O)Nc1ccccc1OC	–	–	–	21µM	–	–
O=C(Nc1cccc(C(F)(F)F)c1)N1CCC(CN2CCCCCC2)CC1	·	·	·	·	–	·
O=C1/C(=C/c2ccc(O)cc2)SC(=S)N1Cc1cccnc1	–	–	–	–	–	–
COc1cc(OC)cc(-c2nc3nc(C)c(CCC(=O)Nc4ccc(F)cc4F)c(C)n3n2)c1	–	·	·	·	–	·
O=C(Cn1sc2ccccc2c1=O)NC12CC3CC(CC(C3)C1)C2	–	–	–	?	7.6µM	–
Cc1[nH]c2ccccc2c1/C=N/NC(=O)CCC(=O)NCc1ccccc1	·	–	–	–	–	–
Cc1ccsc1/C=N/Nc1cccc(C(=O)O)c1	0.1µM	0.0032µM	?	?	0.107µM	3.16µM
CN(C)c1ccc(Nc2ccc([N+](=O)[O-])cn2)cc1	·	?	?	?	?	3.55µM
COc1cc(/C=C2/SC(=S)N(CC(=O)O)C2=O)ccc1OC(=O)c1ccco1	·	–	–	–	7.6µM	–
COc1cc(C(=O)NCc2ccc(OCCN(C)C)cc2)cc(OC)c1OC	?	–	23.1µM	?	–	–
Cc1ccc(C(=O)NCCSC(C)(C)C)cc1	10µM	0.56µM	1.8µM	?	?	0.5µM
O=C(N/N=C/C(Br)=C/c1ccccc1)c1cccs1	·	0.89µM	?	?	1.5µM	2.2µM
SMILES	SMN2 splice up	Rab9 prom act	ELG1 genotox	ELG1 DNA repair	FLuc counter	NPC1 prom act
COc1ccc2c(c1)oc(=O)c1ccccc12	–	–	–	?	?	–
CCOC(=O)c1cn[nH]c1NC(=S)Nc1ccc(Cl)cc1	·	0.316µM	?	?	0.379µM	0.316µM
N/C(=N\OC(=O)c1ccc(Cl)cc1)c1cccnc1	–	–	8.91µM	?	1.35µM	–
Nc1ccc(C(=O)Nc2nccs2)cc1	13µM	4µM	?	?	?	?
COCCN(CCOC)c1ncnc2c1cnn2-c1ccccc1	·	–	–	?	–	–
CN(C)C(=O)c1ccc(NC(=O)c2cncc(Br)c2)cc1	?	–	–	?	?	–
Cc1ccc(/C=C2\SC(=S)N(CCCC(=O)N3CCOCC3)C2=O)cc1	·	–	–	13µM	21µM	–
